# Laboratory results published in PubChem BioAssay AID1347422 (Sanford-Burnham Center for Chemical Genomics, 2020).
# The full ranking holds about 1,000 compounds; the median of “thermal shift dTm” is about 0.19, and the highest 2% start at about 1.7. The entries come from a sample that favours the highest values as a whole. Activity calls are given as the source filed them.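 How the source made its calls: active means mean rise in melting temperature of at least 1 degC over same-plate control wells; inactive means below that, where a call was filed.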
# Target: Sulfhydryl oxidase 1 (Homo sapiens) (UniProt O00391)
# Sequence (O00391 whole entry, looked up): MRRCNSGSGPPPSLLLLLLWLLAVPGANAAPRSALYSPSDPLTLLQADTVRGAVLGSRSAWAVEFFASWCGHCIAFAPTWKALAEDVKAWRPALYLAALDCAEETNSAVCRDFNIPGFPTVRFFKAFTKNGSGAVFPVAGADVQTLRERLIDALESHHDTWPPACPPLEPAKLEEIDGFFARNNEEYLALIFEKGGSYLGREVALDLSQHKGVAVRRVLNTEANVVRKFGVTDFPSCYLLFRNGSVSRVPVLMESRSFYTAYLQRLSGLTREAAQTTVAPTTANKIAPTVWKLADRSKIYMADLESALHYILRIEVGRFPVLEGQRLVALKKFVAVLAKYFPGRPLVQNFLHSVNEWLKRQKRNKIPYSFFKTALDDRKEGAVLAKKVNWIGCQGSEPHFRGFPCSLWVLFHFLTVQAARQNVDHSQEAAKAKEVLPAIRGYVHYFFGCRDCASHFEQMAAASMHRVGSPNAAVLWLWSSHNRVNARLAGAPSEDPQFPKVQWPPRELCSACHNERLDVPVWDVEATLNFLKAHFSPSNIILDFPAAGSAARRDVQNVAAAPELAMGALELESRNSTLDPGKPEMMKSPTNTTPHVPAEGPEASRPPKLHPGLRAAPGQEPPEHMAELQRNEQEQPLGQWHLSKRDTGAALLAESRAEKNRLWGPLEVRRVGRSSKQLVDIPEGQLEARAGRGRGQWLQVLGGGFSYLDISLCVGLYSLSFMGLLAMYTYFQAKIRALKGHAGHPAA
# Assay: QSOX1 binders by thermal stabilization, confirmation, QSOX1 inhibitor project, biophysical, protein thermal shift, single concentration (AID 1347422);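 further: dTm is compound Tm minus mean Tm of DMSO-only wells on that plate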
# Conditions: recombinant hQSOX1 thermal shift, Sypro Orange, at 25 µM, stronger effect = higher value
row,Structure (SMILES),thermal shift dTm
1,COc1cccc(NC(=O)Nc2cc(C)ccc2F)c1,0 °C
2,CCCC(=O)Nc1cccc(NC(=O)/C=C/c2ccc(Cl)cc2)c1,-31.6 °C (inactive)
3,CCOc1ccc(Nc2nnc(C)s2)cc1,0.28 °C
4,COc1cccc(NC(=O)Nc2ccc(Cc3ccncc3)cc2)c1,0.38 °C
5,COc1ccc(-c2noc(-c3cccc(NC(C)=O)c3)n2)cc1,0.24 °C
6,N/C(=N\c1nc(-c2cccs2)cc(C(F)(F)F)n1)Nc1ccc2c(c1)OCCO2,0.35 °C
7,NC(=O)c1ccc(NC(=O)c2cccc(C(F)(F)F)c2)cc1,0.7 °C
8,COc1ccc2[nH]cc(CCNC(=O)c3ccc(OC(C)=O)cc3)c2c1,0.81 °C
9,O=C(Nc1cccc(-c2nc3ccccc3[nH]2)c1)C1CCCO1 (stereo not given),0.02 °C
10,CCNS(=O)(=O)c1ccc(NC(=O)Nc2cc(C)ccc2OC)cc1,1.17 °C (active)
11,O=C(Nc1cccc(OCc2ccccc2)c1)c1ccco1,0.23 °C
12,O=C(NC(=S)Nc1cccc(Cl)c1N1CCOCC1)c1cccs1,-0.04 °C (inactive)
13,O=C(CCC(=O)OCc1ccc(Br)cc1)Nc1cc(C(F)(F)F)ccc1Cl,0.17 °C
14,COc1cccc(C(=O)Nc2nc3ccc(Cl)cc3s2)c1,0.62 °C
15,Cc1cc(N(C)C)nc(N2CCN(C(=O)Nc3cccc(F)c3)CC2)n1,-0.08 °C (inactive)
16,CCOc1ccc(NC(=O)Nc2cc(C)ccc2F)cc1,2.42 °C (active)
17,COc1ccc2[nH]cc(CCNC(=O)c3cccc(Cl)c3)c2c1,1.74 °C (active)
18,Cc1ccc(-c2cc(-c3ccc(F)cc3)n[nH]2)c(O)c1,1.84 °C (active)
19,CCN(CC)C(=O)c1cccc(NC(=O)Nc2ccc(Cl)cc2)c1,0.23 °C
20,COc1ccc(C(=O)Nc2ccc(NC(C)=O)cc2)cc1C,1.48 °C (active)
21,CCOc1ccc(NC(=O)Nc2cc(OC)c(OC)c(OC)c2)cc1,1.64 °C (active)
22,OCc1ccc(OCc2ccc(F)cc2)c(Br)c1,0.58 °C
23,Cc1ccc(Nc2nc(C3(C)CC4(CC(C)OC4=O)C(=O)O3)cs2)cc1 (stereo not given),0.11 °C
24,Cc1ccc2cccc(OCCCCOc3ccccc3I)c2n1,0.77 °C
25,Fc1ccc(-c2nc(-c3cccs3)c(-c3cccs3)[nH]2)cc1,3.34 °C (active)
26,CCCC(=O)NC(c1ccccc1OC)c1c(OC(=O)COc2ccccc2)ccc2ccccc12 (stereo not given),-0.13 °C (inactive)
27,COc1ccc(CCC(=O)Nc2nc3ccc(S(C)(=O)=O)cc3s2)cc1,0.35 °C
28,CC(=O)Oc1ccc(-c2csc(Nc3ccccc3F)n2)cc1,0.35 °C

row,Structure (SMILES),thermal shift dTm
1,CCc1ccc(NC(=O)COc2ccccc2F)cc1,0.24 °C
2,COc1ccc2c(c1OC)C(=O)N(c1ccc(Cl)cc1)C2,0.81 °C
3,CCOc1ccc2nc(NC(=O)CCCCC(=O)O)sc2c1,-0.04 °C (inactive)
4,CCC(c1ccccc1)c1nnc(NC(=O)Nc2ccccc2F)s1 (stereo not given),0.2 °C
5,COc1ccc(NC(=O)Nc2cccnc2)cc1,0.28 °C
6,CCc1ccc(C(=O)Nc2cccc(NC(=O)c3ccco3)c2)cc1,2.18 °C (active)
7,CCc1ccc(NC(=O)Nc2ccc(Br)cn2)cc1,0.09 °C
8,O=C(/C=C/c1ccc(Cl)cc1)Nc1cccnc1,2.02 °C (active)
9,C(=C\c1nnc(-c2ccccc2)o1)/c1cc2ccccc2o1,0.18 °C
10,CCCCC1=NN2C(=N)/C(=C/c3ccc(Cl)cc3Cl)C(=O)N=C2S1,0.11 °C
11,CCCc1cc(=O)[nH]c(N2CCN(Cc3ccc4c(c3)OCO4)CC2)n1,0.02 °C
12,Cc1noc(NS(=O)(=O)c2ccc(NC(=O)Nc3ccc(Cl)cc3)cc2)c1C,0.7 °C
13,Cc1cc(NC(=O)c2ccccn2)ccc1NC(=O)c1cc2ccccc2o1,0.19 °C
14,O=C(NCCC1=CCCCC1)Nc1cccc(F)c1,0.19 °C
15,COc1ccc(OC)c(-c2nc(NC(=O)c3ccccc3OC)sc2C)c1,-7.06 °C (inactive)
16,COc1cc(-c2cccc(-c3ccn[nH]3)c2)ccc1NC(C)=O,0.14 °C
17,COc1ccc(S(=O)(=O)NC(C)C2C3CC4CC(C3)CC2C4)cc1 (stereo not given),-0.18 °C (inactive)
18,O=C(c1ccncc1)c1ccc(NC(=O)c2cccs2)cc1,0.05 °C
19,Cc1nonc1CC(=O)N1CCc2ccc(NC(=O)Cc3ccccc3F)cc2C1,0.29 °C
20,Cc1nc(NC(=O)c2ccc(Br)s2)sc1C,0.27 °C
21,COc1ccc(/C=C/C(=O)Nc2cccc(C(C)=O)c2)cc1,1.18 °C (active)
22,Cc1ccccc1OCc1nc(-c2cccc(NC(=O)c3ccco3)c2)no1,0.57 °C
23,Cc1cc(OCCn2cc(C(=S)N3CCOCC3)c3ccccc32)ccc1Cl,0.02 °C
24,Cc1nc(N)sc1-c1nnc(Nc2ccccc2)s1,2.14 °C (active)
25,CN(C(=O)Nc1ccc(F)cc1)c1ccccc1,-1.43 °C (inactive)
26,c1csc(-c2nc(-c3cccs3)c(-c3cccs3)[nH]2)c1,0.06 °C
27,CC(=O)Nc1cccc(NC(=O)c2cccc(NC(=O)c3ccco3)c2)c1,0.37 °C
